Results taken from the supplement of paper PMC11732987, “Enantioselective OTUD7B fragment discovery through chemoproteomics screening and high-throughput optimisation” (Communications Chemistry, 2025).

Legend:
Test in all cases: log2 ratio of Biotin-Ahx-Ub-VS probe labelling (fragment/DMSO); higher = less target engagement (more negative = stronger competition), active = hit call of the paper (q ≤ 0.05, log2 ratio ≤ -1)
Settings in all cases: compound concentration: 200 uM; treatment time: 3 h
OTUD6B = molecular target: T1, OTUD6B (UniProt Q8N6M0)
T1 sequence (whole entry): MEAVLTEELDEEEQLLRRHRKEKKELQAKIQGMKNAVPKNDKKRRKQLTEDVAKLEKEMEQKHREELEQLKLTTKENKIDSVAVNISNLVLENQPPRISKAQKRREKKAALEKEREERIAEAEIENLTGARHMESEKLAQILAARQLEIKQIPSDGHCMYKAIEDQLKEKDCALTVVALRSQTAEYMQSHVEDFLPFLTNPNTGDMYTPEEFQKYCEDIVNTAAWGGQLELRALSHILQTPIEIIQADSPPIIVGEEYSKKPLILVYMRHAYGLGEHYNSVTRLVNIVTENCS
Method in brief: (§1)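 Global-median-normalised Spectronaut label-free quantities were compared by unpaired t-test, and values are average log2 ratios of fragment over vehicle. Only proteins with ≥2 unique peptides were used. HEK293T lysate (495 µg per sample) was treated in triplicate with fragment at 200 µM or vehicle for 3 h and then with Biotin-Ahx-Ub-VS at 0.5 µM final for 1 h. Labelled DUBs were then NeutrAvidin-enriched, digested with LysC and trypsin, and run by diaPASEF LC-MS/MS.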

OTUD7B = molecular target: T2, OTUD7B (UniProt Q6GQQ9)
T2 sequence (whole entry): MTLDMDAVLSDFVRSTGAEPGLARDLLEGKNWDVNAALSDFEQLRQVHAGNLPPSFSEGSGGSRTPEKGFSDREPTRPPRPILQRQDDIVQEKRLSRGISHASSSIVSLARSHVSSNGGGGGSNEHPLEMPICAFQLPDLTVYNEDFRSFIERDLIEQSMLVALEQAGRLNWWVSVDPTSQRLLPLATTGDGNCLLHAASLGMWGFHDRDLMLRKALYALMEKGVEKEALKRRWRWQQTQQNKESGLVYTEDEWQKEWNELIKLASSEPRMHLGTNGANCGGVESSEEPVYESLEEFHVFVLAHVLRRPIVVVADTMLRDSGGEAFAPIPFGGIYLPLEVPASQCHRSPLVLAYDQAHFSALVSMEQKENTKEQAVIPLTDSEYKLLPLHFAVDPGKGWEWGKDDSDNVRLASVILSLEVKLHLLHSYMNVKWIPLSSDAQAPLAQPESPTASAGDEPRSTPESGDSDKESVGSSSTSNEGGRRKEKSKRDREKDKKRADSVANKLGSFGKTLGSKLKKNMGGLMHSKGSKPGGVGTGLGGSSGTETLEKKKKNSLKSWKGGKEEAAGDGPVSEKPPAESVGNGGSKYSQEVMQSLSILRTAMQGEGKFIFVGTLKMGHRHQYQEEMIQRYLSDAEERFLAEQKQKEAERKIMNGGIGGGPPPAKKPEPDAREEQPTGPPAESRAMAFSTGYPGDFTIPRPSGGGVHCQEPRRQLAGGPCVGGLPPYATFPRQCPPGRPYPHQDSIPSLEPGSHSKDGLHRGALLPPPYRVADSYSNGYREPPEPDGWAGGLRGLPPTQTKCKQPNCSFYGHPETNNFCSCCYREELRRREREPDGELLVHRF
Method in brief: as §1

PRPF8 = PRPF8 (UniProt Q6P2Q9)
Method in brief: as §1

PSMD7 = molecular target: T3, PSMD7 (UniProt P51665)
T3 sequence (whole entry): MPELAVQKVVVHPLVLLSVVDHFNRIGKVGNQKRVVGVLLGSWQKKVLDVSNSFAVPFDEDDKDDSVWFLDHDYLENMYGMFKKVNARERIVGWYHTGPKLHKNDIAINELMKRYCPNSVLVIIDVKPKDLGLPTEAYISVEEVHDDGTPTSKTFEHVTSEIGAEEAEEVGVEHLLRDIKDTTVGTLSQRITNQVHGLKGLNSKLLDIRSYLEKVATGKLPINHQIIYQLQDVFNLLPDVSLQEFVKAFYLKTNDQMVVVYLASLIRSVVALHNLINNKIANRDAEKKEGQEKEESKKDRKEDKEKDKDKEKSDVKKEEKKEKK
Method in brief: as §1

UCHL1 = UCHL1 (UniProt P09936)
UCHL1, sequence (P09936 whole entry, looked up): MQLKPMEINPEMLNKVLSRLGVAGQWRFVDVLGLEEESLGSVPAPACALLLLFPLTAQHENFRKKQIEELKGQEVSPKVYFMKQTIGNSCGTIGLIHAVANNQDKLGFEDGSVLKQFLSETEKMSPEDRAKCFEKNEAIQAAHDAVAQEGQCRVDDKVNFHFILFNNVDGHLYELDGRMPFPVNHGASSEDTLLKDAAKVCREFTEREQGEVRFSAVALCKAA
Method in brief: as §1

UCHL3 = molecular target: T4, UCHL3 (UniProt P15374)
T4 sequence (whole entry): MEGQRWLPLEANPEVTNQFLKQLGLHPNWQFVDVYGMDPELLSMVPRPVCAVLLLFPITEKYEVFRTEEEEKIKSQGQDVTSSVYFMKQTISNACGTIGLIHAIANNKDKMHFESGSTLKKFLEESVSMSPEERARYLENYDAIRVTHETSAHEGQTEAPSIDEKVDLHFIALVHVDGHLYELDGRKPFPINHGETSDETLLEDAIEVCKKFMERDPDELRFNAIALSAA
Method in brief: as §1

UCHL5 = molecular target: T5, UCHL5 (UniProt Q9Y5K5)
T5 sequence (whole entry): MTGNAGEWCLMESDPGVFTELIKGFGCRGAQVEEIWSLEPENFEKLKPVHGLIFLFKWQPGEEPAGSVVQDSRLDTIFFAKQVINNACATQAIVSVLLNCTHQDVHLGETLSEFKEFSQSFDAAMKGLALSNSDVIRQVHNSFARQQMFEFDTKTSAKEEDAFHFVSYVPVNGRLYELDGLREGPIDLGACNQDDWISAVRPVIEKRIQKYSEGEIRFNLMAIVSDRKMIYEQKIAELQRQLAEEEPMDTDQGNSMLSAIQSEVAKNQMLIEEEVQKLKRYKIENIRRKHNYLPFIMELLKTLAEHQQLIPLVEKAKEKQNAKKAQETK
Method in brief: as §1

USP10 = USP10 (UniProt Q14694)
USP10, sequence (Q14694 whole entry): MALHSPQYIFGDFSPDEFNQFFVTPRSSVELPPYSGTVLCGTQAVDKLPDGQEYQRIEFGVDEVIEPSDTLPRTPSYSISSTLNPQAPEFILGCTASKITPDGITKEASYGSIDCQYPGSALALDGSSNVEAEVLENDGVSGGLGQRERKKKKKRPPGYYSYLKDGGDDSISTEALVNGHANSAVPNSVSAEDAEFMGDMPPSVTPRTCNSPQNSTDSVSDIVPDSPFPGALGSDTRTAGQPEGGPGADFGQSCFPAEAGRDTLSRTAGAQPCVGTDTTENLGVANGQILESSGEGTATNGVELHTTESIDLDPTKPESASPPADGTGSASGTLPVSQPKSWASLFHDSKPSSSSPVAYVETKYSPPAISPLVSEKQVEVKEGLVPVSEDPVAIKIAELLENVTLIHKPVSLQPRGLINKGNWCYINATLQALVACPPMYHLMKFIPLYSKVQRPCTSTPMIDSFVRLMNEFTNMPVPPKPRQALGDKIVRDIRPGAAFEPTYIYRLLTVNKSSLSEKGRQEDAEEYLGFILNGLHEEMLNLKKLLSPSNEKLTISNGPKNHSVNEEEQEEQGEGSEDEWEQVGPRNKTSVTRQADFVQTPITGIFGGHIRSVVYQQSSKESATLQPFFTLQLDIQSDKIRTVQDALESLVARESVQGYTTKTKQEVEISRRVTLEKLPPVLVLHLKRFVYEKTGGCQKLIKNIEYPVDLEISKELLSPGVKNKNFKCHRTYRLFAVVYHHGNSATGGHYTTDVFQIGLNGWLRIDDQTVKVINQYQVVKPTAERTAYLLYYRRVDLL
Method in brief: as §1

USP15 = molecular target: T6, USP15 (UniProt Q9Y4E8)
T6 sequence (whole entry): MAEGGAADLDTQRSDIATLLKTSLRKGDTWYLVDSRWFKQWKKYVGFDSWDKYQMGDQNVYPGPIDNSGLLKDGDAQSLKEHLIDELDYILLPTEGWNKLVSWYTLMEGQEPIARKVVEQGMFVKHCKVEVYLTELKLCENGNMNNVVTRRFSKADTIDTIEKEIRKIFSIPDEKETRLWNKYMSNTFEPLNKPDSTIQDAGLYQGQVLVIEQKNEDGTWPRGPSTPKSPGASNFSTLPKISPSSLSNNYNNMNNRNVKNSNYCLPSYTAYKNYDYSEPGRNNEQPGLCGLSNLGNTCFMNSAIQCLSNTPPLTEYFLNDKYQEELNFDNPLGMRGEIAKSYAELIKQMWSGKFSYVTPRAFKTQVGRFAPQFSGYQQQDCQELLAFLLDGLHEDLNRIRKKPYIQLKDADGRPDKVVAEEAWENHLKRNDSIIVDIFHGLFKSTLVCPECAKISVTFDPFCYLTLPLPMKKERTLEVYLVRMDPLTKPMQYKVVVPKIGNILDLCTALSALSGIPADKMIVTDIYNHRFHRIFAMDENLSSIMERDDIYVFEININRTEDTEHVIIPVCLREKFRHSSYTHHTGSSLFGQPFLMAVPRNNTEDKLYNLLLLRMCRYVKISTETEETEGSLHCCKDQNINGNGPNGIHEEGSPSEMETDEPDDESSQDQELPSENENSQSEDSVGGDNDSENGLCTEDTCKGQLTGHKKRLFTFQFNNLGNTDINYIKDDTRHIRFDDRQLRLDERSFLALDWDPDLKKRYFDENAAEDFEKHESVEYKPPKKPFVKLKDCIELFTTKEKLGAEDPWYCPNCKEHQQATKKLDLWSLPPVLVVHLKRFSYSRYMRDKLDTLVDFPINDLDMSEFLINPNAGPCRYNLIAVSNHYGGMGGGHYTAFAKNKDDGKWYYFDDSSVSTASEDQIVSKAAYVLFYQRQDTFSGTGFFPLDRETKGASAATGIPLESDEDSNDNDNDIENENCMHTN
Method in brief: as §1

USP16 = USP16 (UniProt Q9Y5T5)
USP16, sequence (Q9Y5T5 whole entry, looked up): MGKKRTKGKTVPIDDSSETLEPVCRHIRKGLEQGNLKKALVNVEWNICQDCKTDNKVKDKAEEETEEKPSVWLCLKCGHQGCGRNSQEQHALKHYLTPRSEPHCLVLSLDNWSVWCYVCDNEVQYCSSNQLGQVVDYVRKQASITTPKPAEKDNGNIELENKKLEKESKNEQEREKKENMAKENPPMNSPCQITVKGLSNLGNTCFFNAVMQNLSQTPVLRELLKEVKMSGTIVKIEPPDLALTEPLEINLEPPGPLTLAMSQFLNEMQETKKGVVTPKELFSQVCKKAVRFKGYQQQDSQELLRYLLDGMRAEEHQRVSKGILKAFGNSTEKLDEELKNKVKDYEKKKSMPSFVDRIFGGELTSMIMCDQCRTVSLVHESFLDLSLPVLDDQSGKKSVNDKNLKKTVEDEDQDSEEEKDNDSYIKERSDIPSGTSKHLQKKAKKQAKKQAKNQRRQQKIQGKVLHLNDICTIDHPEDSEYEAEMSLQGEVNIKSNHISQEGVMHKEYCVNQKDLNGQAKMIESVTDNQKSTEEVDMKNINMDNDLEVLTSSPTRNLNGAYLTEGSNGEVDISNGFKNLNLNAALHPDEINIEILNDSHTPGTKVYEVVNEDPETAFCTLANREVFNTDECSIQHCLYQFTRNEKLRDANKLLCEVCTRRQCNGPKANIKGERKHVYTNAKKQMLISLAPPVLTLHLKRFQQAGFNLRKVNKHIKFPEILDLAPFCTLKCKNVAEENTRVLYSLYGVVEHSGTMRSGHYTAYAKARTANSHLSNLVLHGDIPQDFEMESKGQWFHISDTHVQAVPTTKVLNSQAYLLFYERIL
Method in brief: as §1

Measured: log2 ratio of Biotin-Ahx-Ub-VS probe labelling

O=C(CCl)Nc1nnc(CC(F)(F)F)o1
inactive: OTUD6B -0.105 | OTUD7B -0.451 | PRPF8 0.0577 | PSMD7 -0.157 | UCHL3 -0.128 | UCHL5 -0.204 | USP10 -0.0274 | USP15 -0.341 | USP16 0.0973
active: UCHL1 -1.5
